pPAFAH inh: pPAFAH enzyme inhibitors, primary screen, biochemical, fluorescence polarization, human | Platelet-activating factor acetylhydrolase (Homo sapiens), Q13093 | recombinant pPAFAH, FP-rhodamine probe fluorescence polarization | inhibition, % at 3.39 µM | 1.5% of 330,000 active;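 active = inhibition above the mean inhibition across the screen plus 3 SD, cut at about 25% in these data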;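 also: inhibitors block binding of the rhodamine activity-based probe so polarization drops; 0% = enzyme with DMSO and 100% = wells lacking pPAFAH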
Target sequence (Q13093 whole entry, looked up): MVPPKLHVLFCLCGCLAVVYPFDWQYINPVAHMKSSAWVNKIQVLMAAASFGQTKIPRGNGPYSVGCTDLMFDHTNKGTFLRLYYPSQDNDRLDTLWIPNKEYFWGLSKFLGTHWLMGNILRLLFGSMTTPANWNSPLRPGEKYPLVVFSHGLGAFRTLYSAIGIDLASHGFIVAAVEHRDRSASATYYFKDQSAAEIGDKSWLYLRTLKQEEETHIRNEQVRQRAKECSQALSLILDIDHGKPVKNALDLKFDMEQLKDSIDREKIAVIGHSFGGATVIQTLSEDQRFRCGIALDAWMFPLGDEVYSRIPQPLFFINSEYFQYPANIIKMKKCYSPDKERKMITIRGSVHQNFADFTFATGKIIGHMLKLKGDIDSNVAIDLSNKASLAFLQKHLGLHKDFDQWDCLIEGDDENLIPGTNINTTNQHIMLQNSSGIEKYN
PAFAH1B3 inh: PAFAH1B3 enzyme inhibitors, primary screen, biochemical, fluorescence polarization, human; recombinant PAFAH1B3, FP-rhodamine probe; inhibition, % at 3.39 µM; 0.28% of 340,000 active; AID 492972, 2010;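 active = inhibition above the screen-wide average of all tested compounds plus 3 SD, cut at about 25% in these data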;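 also: 0% = enzyme with DMSO only and 100% = wells lacking PAFAH1B3 protein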
PAFAH2 inh: PAFAH2 enzyme inhibitors, primary screen, biochemical, fluorescence polarization, human | recombinant PAFAH2, FP-rhodamine activity probe | AID 492956, 2010 | Platelet-activating factor acetylhydrolase 2, cytoplasmic (Homo sapiens), Q99487 | inhibition, % at 3.39 µM | 0.99% of 340,000 active;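 active = inhibition above the mean over all tested compounds plus 3 SD, cut at about 30% in these data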;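 also: inhibitors block probe labeling of enzyme so polarization drops; 0% = enzyme with DMSO and 100% = wells lacking PAFAH2 protein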
PAFAH1B2 inh: PAFAH1B2 enzyme inhibitors, primary screen, biochemical, fluorescence polarization, human; Platelet-activating factor acetylhydrolase IB subunit alpha2 (Homo sapiens), P68402; recombinant PAFAH1B2, FP-rhodamine activity probe; inhibition, % at 3.39 µM; 1.2% of 340,000 active; AID 492953, 2010;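 active = inhibition above the mean of all tested compounds plus 3 SD, cut at about 24% in these data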;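 also: 0% = enzyme with DMSO and 100% = wells lacking PAFAH1B2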
Target sequence (P68402 whole entry, looked up): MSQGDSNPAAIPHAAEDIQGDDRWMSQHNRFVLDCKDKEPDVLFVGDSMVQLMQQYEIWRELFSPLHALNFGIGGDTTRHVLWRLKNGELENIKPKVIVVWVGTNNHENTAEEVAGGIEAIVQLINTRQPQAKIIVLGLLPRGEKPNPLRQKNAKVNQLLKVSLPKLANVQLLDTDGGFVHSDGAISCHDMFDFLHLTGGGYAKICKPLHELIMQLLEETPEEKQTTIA
PP1 inh: PP1-alpha phosphatase inhibitors, primary screen, counter-screen for PP5 inhibitor project, biochemical, fluorescence, OMFP substrate, single point; inhibition, % at 6.7 µM; purified PP1alpha; 0.9% of 320,000 active;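 active = inhibition above the mean inhibition of all tested compounds plus 3 SD, computed separately for each screening campaign, cut at about 15% in these data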
PP5 inh: PP5 phosphatase inhibitors, primary screen, biochemical, fluorescence. inhibition, % at 6.7 µM. 0.18% of 320,000 active. Serine/threonine-protein phosphatase 5 (Homo sapiens), P53041. purified PP5c, OMFP substrate fluorescence. AID 1987, 2009;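 active = inhibition above the campaign's mean inhibition across all tested compounds plus 3 SD, cut at about 9.5% in these data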;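 also: 0% = DMSO only and 100% = 100 µM cantharidin control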
PP1 inh confirm: PP1 phosphatase inhibitors, confirmation, biochemical, fluorescence, OMFP substrate, triplicate | inhibition, % at 6.7 µM | shares compounds with PP1 inh | 52% of 1,900 active | purified PP1alpha;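 active = mean PP1 inhibition above a set limit taken from the earlier primary screen, cut at about 15% in these data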
PP5 inh counter: PP5 phosphatase inhibition by PP1 hits, confirmation, counter-screen for PP1 inhibitor project, biochemical, fluorescence, triplicate. inhibition, % at 6.7 µM. 4% of 1,900 active. shares compounds with PP1 inh. purified PP5c, OMFP fluorescence;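 active = mean PP5 inhibition over triplicate wells above about 9.5% taken from the earlier PP1 screen, limit read from the data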
Numbers without * were called inactive; · = no result given. A selection: hits, their analogues and other compounds. The true share with any hit is near 3.4%.

SMILES | pPAFAH inh | PAFAH1B3 inh | PAFAH2 inh | PAFAH1B2 inh | PP1 inh | PP5 inh | PP1 inh confirm | PP5 inh counter
Cc1onc(-c2ccccc2)c1-c1nnc(COC(=O)c2ccc(O)cc2)o1 | · | 5 | 3 | 6 | · | · | · | ·
COCCN(C(=O)CSc1ccc2c(c1)OCCO2)c1c(N)n(CC(C)C)c(=O)[nH]c1=O | -10 | 9 | 7 | 4 | · | · | · | ·
O=C(Nc1cccnc1)c1ccc(Cl)c(S(=O)(=O)N2CCCC2)c1 | 1 | 1 | -7 | 4 | 38* | 2 | -4 | -8
COc1ccc(NS(=O)(=O)c2cc(NC(=O)Cc3cccs3)ccc2C)cc1 | 7 | 11 | -2 | 0 | 0 | 1 | · | ·
COc1ccc(/C=N/N2C(=O)CSC2=S)cc1Br | 29* | -9 | 0 | -7 | 25* | -1 | 22* | 1
O=C(Nc1ccccc1-c1ccccc1)C(=O)Nc1ccccc1-c1ccccc1 | 2 | · | · | · | 0 | 0 | · | ·
c1cc2c3c(cccc3c1)NC1(CCCCC1)N2 | 6 | 2 | -4 | 1 | 26* | 1 | 10 | 18*
COc1ccc(C(=O)OCC(=O)NC(=O)NC2CCCC2)c(OC)c1 | 3 | 5 | 25 | 1 | 1 | 2 | · | ·
CCN(Cc1ccccc1)c1ccccc1 | · | 9 | 13 | 5 | · | · | · | ·
COc1ccc(CCNC(=O)CNS(=O)(=O)c2ccc(F)c(Cl)c2)cc1OC | -8 | -2 | 12 | 2 | 6 | -5 | · | ·
Nc1nn2c(-c3ccccc3)cc(=O)[nH]c2c1N=Nc1ccc(O)cc1 | 27* | 16 | 29 | 14 | 28* | 3 | 20* | 1
COc1cccc(NC(=O)Cn2nnc(C(=O)Nc3cc(Cl)ccc3OC)c2N)c1 | -5 | -10 | -14 | 3 | 18* | 0 | 19* | -2
CCc1nnc(NC(=O)c2ccc(S(=O)(=O)N(CC)Cc3ccccc3)cc2)o1 | 4 | 2 | 4 | 9 | 36* | -4 | 32* | 0
COc1cccc(/C=N/Nc2ncnc3scc(-c4ccccc4)c23)c1O | 15 | 17 | 7 | 1 | 26* | 4 | 32* | 6
O=C1OC(=O)C2C3CCC(O3)C12 (stereo unspecified) | 8 | · | · | · | 75* | 67* | 46* | 51*
O=C(N/N=C/c1ccsc1)c1c[nH]c2ccccc12 | -2 | 8 | 3 | 7 | 38* | 0 | -2 | 0
O=C(N/N=C/c1ccc(OCc2ccccc2)cc1)c1ccncc1 | -9 | 5 | 1 | 6 | -1 | 2 | · | ·
COCCC(=O)N1CCC(Oc2ccc(C(=O)NCCn3cccn3)cc2)CC1 | 4 | 0 | 0 | 3 | -2 | 1 | · | ·
Cc1ccccc1OCC(=O)Nc1ccc2c(c1)C(=O)N(CCC(=O)O)C2=O | 5 | -1 | 0 | -2 | -2 | -1 | · | ·
CCCc1cc(-c2ccc3c(c2)COc2c4ccccc4nn2-3)on1 | 7 | -2 | 0 | -4 | 18* | 2 | 19* | -1
C[C@H](CO)N1C[C@H](C)[C@@H](CN(C)S(=O)(=O)c2ccc(F)cc2)Oc2ccc(NS(=O)(=O)c3ccc(F)cc3)cc2C1=O | 20 | 5 | 12 | 9 | · | · | · | ·
C[C@H](CO)N1C[C@H](C)[C@@H](CN(C)C(=O)NC2CCCCC2)Oc2ccc(NC(=O)Nc3ccccc3)cc2C1=O | 4 | 12 | -5 | -4 | · | · | · | ·
CCC(C)Sc1cc(-c2nc3ccc(C)cn3c2NCc2ccccc2)ccc1OC (stereo unspecified) | 23 | 15 | 21 | 5 | 18* | 5 | 5 | 2
O=C(NCc1ccccc1)c1nc2c(nnn2Cc2cccc(Cl)c2)c(=O)[nH]1 | 5 | 9 | 8 | 8 | 21* | -3 | 14 | -3
O=C(c1ccc(S(=O)(=O)Nc2cccc(C(F)(F)F)c2)cc1)N1CCN(c2ccccc2O)CC1 | 21 | 4 | 8 | 1 | -5 | 1 | · | ·
SMILES | pPAFAH inh | PAFAH1B3 inh | PAFAH2 inh | PAFAH1B2 inh | PP1 inh | PP5 inh | PP1 inh confirm | PP5 inh counter
Oc1ccc2ccccc2c1/C=N/Nc1ccccc1 | 8 | 3 | 5 | 10 | -2 | 2 | · | ·
NC(Cc1ccc(O)c([N+](=O)[O-])c1)C(=O)O (stereo unspecified) | -11 | 12 | 3 | 0 | -2 | -5 | · | ·
CCCC(=O)NC(c1ccc(Cl)cc1)c1ccc2cccnc2c1O (stereo unspecified) | 16 | 14 | 2 | -3 | 23* | 4 | 20* | -5
O=C(COC(=O)/C=C/c1ccc(Br)o1)Nc1ccc2[nH]c(=O)[nH]c2c1 | 18 | -1 | 18 | 6 | 21* | 3 | 25* | 3
CN(C)c1ccc(Nc2ccc([N+](=O)[O-])cn2)cc1 | 6 | -2 | 2 | 3 | -1 | 0 | · | ·
C/C=C\C=C/C(=O)Nc1cccc(C2=NOC3(C2)C[C@@H](C(N)=O)N(C(=O)/C=C/C=C\C)C3)c1 (stereo partly specified) | -4 | -18 | -20 | -13 | 31* | 4 | 14 | -1
Cc1[nH][nH]c(=O)c1C(c1c(C)[nH][nH]c1=O)c1cn(Cc2ccc(Cl)c(Cl)c2)c2ccccc12 | 18 | 19 | 9 | 14 | 18* | 2 | 17* | 24*
C=CCc1cccc(Cl)c1OCCCNC1CCCC1 | 3 | 11 | -5 | 0 | 1 | -1 | · | ·
CCOc1ccc2nc(SCC(=O)N(CCOC)c3c(N)n(Cc4ccccc4)c(=O)[nH]c3=O)[nH]c2c1 | 2 | 8 | 0 | 9 | -1 | 0 | · | ·
CCN(Cc1ccccc1)S(=O)(=O)c1ccc(C(=O)N(CCCN(C)C)c2nc3c(C)c(C)ccc3s2)cc1 | 0 | 3 | 0 | -1 | 19* | 5 | -3 | 3
CC1CCCN(S(=O)(=O)c2ccc(C(=O)Nc3nnc(C4=COCCO4)o3)cc2)C1 (stereo unspecified) | 3 | 4 | 4 | 8 | 19* | 4 | 1 | -4
